# Columns and labels:
# Experiment in all cases: yeast three-hybrid, YBZ-1, SC-Leu-His + 0.5 mM 3-AT, 4 days
# Conditions in all cases: tags: N-Gal4 AD-HA kept; label: inside an RPR1-promoter hybrid RNA with tandem MS2 sites; ssRNA
# [1] = target: PUM1 PUF domain R1-YQR (Homo sapiens, UniProt Q14671 828-1176, S863Y;R864Q;Q867R)
# How it was run: (§1)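 Each repeat of the Pumilio-1 PUF domain was randomized at its three base-contacting residues, and these libraries were co-expressed from a centromeric plasmid with matching RNA elements in strain YBZ-1. After four days on SC-Leu (input) or SC-Leu-His + 0.5 mM 3-AT (selection), the repeat regions were PCR-amplified and Illumina-sequenced. The interaction score compares variant frequency between input and selection as a log change, computed in log2 with a pseudocount of 1 for absent variants.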
# [2] = target: PUM1 PUF domain R1-RVV (Homo sapiens, UniProt Q14671 828-1176, S863R;R864V;Q867V)
# How it was run: as §1
# [3] = target: PUM1 PUF domain R5-KKL (Homo sapiens, UniProt Q14671 828-1176, C1007K;R1008K;Q1011L)
# How it was run: as §1
# [4] = target: PUM1 PUF domain R5-EKC (Homo sapiens, UniProt Q14671 828-1176, C1007E;R1008K;Q1011C)
# How it was run: as §1
# [5] = target: PUM1 PUF domain R3-RST (Homo sapiens, UniProt Q14671 828-1176, C935R;R936S;Q939T)
# How it was run: as §1
# [6] = target: PUM1 PUF domain R3-RDR (Homo sapiens, UniProt Q14671 828-1176, C935R;R936D;Q939R)
# How it was run: as §1
# [7] = target: PUM1 PUF domain R8-RWV (Homo sapiens, UniProt Q14671 828-1176, N1122R;Y1123W;Q1126V)
# How it was run: as §1
# [8] = target: PUM1 PUF domain R5-GQS (Homo sapiens, UniProt Q14671 828-1176, C1007G;R1008Q;Q1011S)
# How it was run: as §1
# [9] = target: PUM1 PUF domain R5-NRF (Homo sapiens, UniProt Q14671 828-1176, C1007N;Q1011F)
# How it was run: as §1
# [10] = target: PUM1 PUF domain R5-KHT (Homo sapiens, UniProt Q14671 828-1176, C1007K;R1008H;Q1011T)
# How it was run: as §1
sequence,measurement,setting,value
GGCUAGAACUAGUGGAUCCCCCGGCGCCCGGCGGCUCGAGCCCGGGUAAGUGUAAAUUGUCUGCAUGCCGCCGGGCGCCAUGCCUGCAGGUCGACUCUAGAAAACAUG,binding signal,[1],6.49 log2 enrichment (interaction score)
same,binding signal,[2],2.58 log2 enrichment (interaction score)
GGCUAGAACUAGUGGAUCCCCCGGCGCCCGGCGGCUCGAGCCCGGGUAAGUGUCAAUAGUCUGCAUGCCGCCGGGCGCCAUGCCUGCAGGUCGACUCUAGAAAACAUG,binding signal,[3],2.13 log2 enrichment (interaction score)
same,binding signal,[4],2.59 log2 enrichment (interaction score)
GGCUAGAACUAGUGGAUCCCCCGGCGCCCGGCGGCUCGAGCCCGGGUAAGUGUAAUUAGUCUGCAUGCCGCCGGGCGCCAUGCCUGCAGGUCGACUCUAGAAAACAUG,binding signal,[5],2.83 log2 enrichment (interaction score)
same,binding signal,[6],4.8 log2 enrichment (interaction score)
GGCUAGAACUAGUGGAUCCCCCGGCGCCCGGCGGCUCGAGCCCGGGUAAGUGUAAAUAGUCUGCAUGCCGCCGGGCGCCAUGCCUGCAGGUCGACUCUAGAAAACAUG,binding signal,[7],5.01 log2 enrichment (interaction score)
same,binding signal,[8],3.39 log2 enrichment (interaction score)
GGCUAGAACUAGUGGAUCCCCCGGCGCCCGGCGGCUCGAGCCCGGGUAAGUGUUAAUAGUCUGCAUGCCGCCGGGCGCCAUGCCUGCAGGUCGACUCUAGAAAACAUG,binding signal,[3],2.25 log2 enrichment (interaction score)
same,binding signal,[4],2.3 log2 enrichment (interaction score)
same,binding signal,[9],5.64 log2 enrichment (interaction score)
GGCUAGAACUAGUGGAUCCCCCGGCGCCCGGCGGCUCGAGCCCGGGUAAGUGUAAAUCGUCUGCAUGCCGCCGGGCGCCAUGCCUGCAGGUCGACUCUAGAAAACAUG,binding signal,[2],2.37 log2 enrichment (interaction score)
GGCUAGAACUAGUGGAUCCCCCGGCGCCCGGCGGCUCGAGCCCGGGUAAGUGUGAAUAGUCUGCAUGCCGCCGGGCGCCAUGCCUGCAGGUCGACUCUAGAAAACAUG,binding signal,[8],2.15 log2 enrichment (interaction score)
same,binding signal,[10],2.38 log2 enrichment (interaction score)
GGCUAGAACUAGUGGAUCCCCCGGCGCCCGGCGGCUCGAGCCCGGGUAAGCGUAAAUAGUCUGCAUGCCGCCGGGCGCCAUGCCUGCAGGUCGACUCUAGAAAACAUG,binding signal,[7],5.22 log2 enrichment (interaction score)

# From PMC8384837, “Expanding the binding specificity for RNA recognition by a PUF domain”
